JMJD2A Tudor inh: qHTS Assay for Inhibitors of JMJD2A-Tudor Domain; Lysine-specific demethylase 4A (Homo sapiens), O75164; AlphaScreen JMJD2A-Tudor / H3K4me3 peptide binding; Potency, µM (doses to about 114 µM), for inactives: top-dose activity change, negative = inhibition, hits mostly inhibitors; 4.4% of 390,000 active; AID 504339, 2011; note: % is set by controls: 0 for no effect and ±100 for the full control effect; nearly all actives have a fitted effect of over 50% in size
L3MBTL1 inh: qHTS Assay for the Inhibitors of L3MBTL1; Lethal(3)malignant brain tumor-like protein 1 (Homo sapiens), Q9Y468; AlphaScreen L3MBTL1–H3K9me1 peptide binding; Potency, µM (titrated, usually from 57.1 µM), for the others: top-dose activity, negative = inhibition, actives largely listed as inhibitors; 0.66% of 230,000 active; note: % is set by controls: 0 for no effect and ±100 for the full control effect; nearly all actives have a fitted effect of over 60% in size
Target sequence (Q9Y468 whole entry, looked up): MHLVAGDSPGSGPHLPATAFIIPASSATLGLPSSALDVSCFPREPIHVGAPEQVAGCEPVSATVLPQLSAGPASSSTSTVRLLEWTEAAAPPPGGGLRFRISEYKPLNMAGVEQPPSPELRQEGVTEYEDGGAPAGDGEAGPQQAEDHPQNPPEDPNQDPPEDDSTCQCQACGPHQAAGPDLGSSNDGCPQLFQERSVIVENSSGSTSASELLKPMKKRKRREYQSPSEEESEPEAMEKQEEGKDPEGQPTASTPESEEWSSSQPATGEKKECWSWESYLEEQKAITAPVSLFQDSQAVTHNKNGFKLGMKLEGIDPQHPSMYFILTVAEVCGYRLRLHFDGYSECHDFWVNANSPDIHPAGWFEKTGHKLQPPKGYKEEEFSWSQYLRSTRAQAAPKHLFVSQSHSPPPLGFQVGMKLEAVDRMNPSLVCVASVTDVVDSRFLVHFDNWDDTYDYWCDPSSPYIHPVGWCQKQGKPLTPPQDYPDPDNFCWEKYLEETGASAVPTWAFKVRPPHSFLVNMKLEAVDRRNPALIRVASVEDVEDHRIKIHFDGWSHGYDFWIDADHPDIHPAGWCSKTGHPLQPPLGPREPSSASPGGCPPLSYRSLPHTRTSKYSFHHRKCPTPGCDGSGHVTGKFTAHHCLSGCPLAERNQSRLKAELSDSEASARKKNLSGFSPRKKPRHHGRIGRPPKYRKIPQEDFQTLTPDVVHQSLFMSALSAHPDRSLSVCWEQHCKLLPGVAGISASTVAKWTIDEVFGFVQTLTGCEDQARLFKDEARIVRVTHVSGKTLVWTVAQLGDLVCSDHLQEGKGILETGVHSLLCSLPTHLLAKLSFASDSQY
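Read-out is AlphaScreen signal from streptavidin donor and nickel chelate acceptor beads (10 ug/mL final each) bridging L3MBTL1 (50 nM) and biotinylated K9-monomethylated H3(1-15) peptide (75 nM), after 30 min compound exposure at room temperature.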
G9a block: qHTS Assay for Inhibitors of Histone Lysine Methyltransferase G9a. Potency, µM (doses to about 102 µM), for inactives: top-dose activity, negative = inhibition, actives largely listed as inhibitors. Histone-lysine N-methyltransferase EHMT2 (Homo sapiens), Q96KQ7. AID 504332, 2011. G9a H3K9 monomethylation, AlphaScreen, 2 h. 8.8% of 350,000 active; note: % is set by controls: 0 for no effect and ±100 for the full control effect; nearly all actives have a fitted effect of over 75% in size
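Methyltransferase reactions run at room temperature for 2 h (20 nM enzyme, 500 nM biotin-H3K9 peptide, 20 uM SAM) after a 15 min compound preincubation; product detected by AlphaScreen beads and anti-H3K9me1 antibody.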
HP1b binding inh: HTS for Inhibitors of HP1-beta Chromodomain Interactions with Methylated Histone Tails; Chromobox protein homolog 1 (Homo sapiens), P83916; AlphaScreen HP1-beta / biotin-H3K9me3 peptide binding; Potency, µM (top dose mostly 114 µM), inactives show at the highest dose activity change, negative = inhibition, usual class: inhibitors; 0.56% of 390,000 active; note: nearly all actives have a fitted effect of over 70% in size
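HP1-beta protein (50 nM final) preincubated 30 min at room temperature with biotinylated H3(1-18)K9me3 peptide (50 nM) in PBS pH 7.4, 0.01% Tween-20, then compound added for 30 min. AlphaScreen streptavidin donor/nickel chelate acceptor beads (10 ug/mL final), 30 min dark, luminescence read.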
BAZ2B block: qHTS Assay for Inhibitors of BAZ2B; Potency, µM (highest dose often 114 µM), inactives show at the top dose activity change, negative = inhibition, hits mostly inhibitors; Bromodomain adjacent to zinc finger domain protein 2B (Homo sapiens), Q9UIF8; AID 504333, 2011; 4.4% of 360,000 active; AlphaScreen BAZ2B-H3K14Ac peptide displacement; note: % is set by controls: 0 for no effect and ±100 for the full control effect; nearly all actives have a fitted effect of over 60% in size
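Compounds, titrated to a top concentration of 110 uM, were incubated 30 min at room temperature with preformed BAZ2B/acetyl-K14 H3 peptide complex (50 nM each). Proximity signal was measured by AlphaScreen after 20 min with beads.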
Numbers without * were called inactive; u = inconclusive; x = no result given; [ ] = remark or other dose. In the library only some 11% were active in any assay of this set; here they are far more common. Calls come from the whole dose curve; as a rule, active = well fitted inhibition curve with a large enough effect; inconclusive = small, poorly fitted or top-dose-only effect; inactive = no such curve, though single readings can be large or run the other way. Potency is the fitted concentration of half-maximal effect.

SMILES | JMJD2A Tudor inh | L3MBTL1 inh | G9a block | HP1b binding inh | BAZ2B block
CC1(C)CC(=O)C(C(O)c2ccccc2)C(C)(C)N1 (stereo not given) | -14% | 12% | -13% | 50% | 1%
CCOC(=O)c1nc(N2CCN(c3ccc(F)cc3)CC2)c2c(C)noc2n1 | -22% | x | -6%[59 µM] | 15%[57 µM] | -8%
Cc1ccc(F)c(C2C3C=CCCC3(C)C(=O)N2Cc2ccccc2)c1 (stereo not given) | -3% | x | x | 36% | x
CCCN(C(=O)Cn1ncc2c([nH]c3ccccc32)c1=O)c1ccc(F)cc1 | -17% | x | -31%[59 µM] | 25% | -9%
CC(COc1ccc(/C=C/c2ccccc2)cc1)[N+](C)(C)C (stereo not given) | -25% | -2% | 4µM* | 27% | 4%
COc1ccc(-n2c(=S)[nH]c3cc(C(=O)NCc4cccnc4)ccc3c2=O)c(OC)c1 | -24% | x | u | 0% | -34%
CC(Oc1cccc(Cl)c1)C(=O)Nc1nc(-c2ccccn2)cs1 (stereo not given) | 50µM* | -11% | 32µM* | 51% | 56µM*
COc1ccccc1CNC(=O)CS(=O)Cc1nc(-c2ccccc2C)oc1C (stereo not given) | -23% | x | 79µM* | 13% | -25%
O=[N+]([O-])c1ccc(N/N=C\c2cccn2-c2ccccc2)nc1 | 40µM* | u | u | u | u
CCc1nc(N)nc(N)c1-c1ccc(N(C)Cc2ccccc2)c([N+](=O)[O-])c1 | 45µM* | x | x | -37% | x
Cc1ccc(C2=C(O)C(=O)C(c3ccc(C)cc3)=C(O)C2=O)cc1 | 25µM* | x | x | -23% | x
Cc1ccc(O)c(C(=O)/C=C/c2ccc3c(c2)OCCCO3)c1 | 16µM* | u | 7.1µM* | u | 28µM*
Cc1ccc(NC(=S)Nc2cc(C(=O)O)ccc2N2CC3CC(C2)c2cccc(=O)n2C3)cc1C (stereo not given) | -11% | x | 40µM* | -4% | -19%
COCc1cc(=O)n2c(-c3ccccc3OC)n[nH]c2n1 | -18% | -5% | 3.2µM* | 11% | -28%
Cc1ccc2nc(SCC(=O)Nc3cc([N+](=O)[O-])ccc3F)[nH]c2c1 | -15% | -3% | 25µM* | 24% | u
COc1ccccc1NC(=O)c1cnc(SCC(=O)N2CCOCC2)n(C)c1=O | -11% | x | 11%[59 µM] | 18% | -3%
CC1CC(C)CN(c2nc(N(C)c3ccccc3)nc(N)c2[N+](=O)[O-])C1 (stereo not given) | 40µM* | -9% | 10µM* | -25% | u
CC1CCc2c(sc(NC(=O)c3cc(-c4cccc(Cl)c4)on3)c2C(N)=O)C1 (stereo not given) | -10% | x | -25%[59 µM] | 53% | -3%
Cc1cc(C(=O)CSc2nc(N)cc(N)n2)c(C)n1C1CC1 | u | x | u | -21% | -25%
COc1cc(S(=O)(=O)NCc2ccccn2)ccc1Cl | 32µM* | -6% | 25%[59 µM] | 1% | -2%
CCOC(=O)c1sc(NC(=O)CCC(=O)O)nc1C | -11% | 14% | -5% | -18% | 1%
Clc1ccccc1-c1ncc2ccccn12 | 18µM* | -16% | u | u | 56µM*
COc1ccc(-n2c(C)cc(C(=O)CN3C(=O)c4ccccc4C3=O)c2C)cc1 | -28% | -17% | 1%[59 µM] | 11% | -35%
COc1ccc(Cl)cc1NC(=O)c1c(C(=O)Nc2cccc(C)c2C)sc2nc(C)cc(=O)n12 | -6% | x | 11µM* | 5% | -3%
COc1ccc(/C=C2/SC(=O)N(CC(O)Cn3c4ccccc4c4ccccc43)C2=O)cc1 (stereo not given) | 79µM* | -8% | 25%[59 µM] | -3% | -36%
SMILES | JMJD2A Tudor inh | L3MBTL1 inh | G9a block | HP1b binding inh | BAZ2B block
CN1CCN(CC(=O)Nc2nc3ccccc3s2)CC1 | 28µM* | 0% | 35µM* | u | 71µM*
OCCNC(=S)Nc1ccc2nsnc2c1 | -11% | x | 35µM* | 40% | -5%
COc1ccc(-c2nc(-c3ccccc3)c(-c3ccccc3)[nH]2)cc1Br | -10% | x | -29%[59 µM] | 23% | -4%
CCOc1ccc(C(=O)OC(C)CN2CCN(C)CC2)cc1 (stereo not given) | 79µM* | x | u | -10% | -18%
COCCCNC(=S)NNC(=O)c1ccccn1 | 20µM* | 8.9µM* | 20% | 21% | 3.5µM*
CCC1=[N+](CC(=O)c2ccc(C)cc2)CCn2cccc21 | -32% | -7% | u | -4% | u
Cc1nc2cnc(N3CCOCC3)nc2n(C[C@H]2CCCO2)c1=O | x | x | 3%[0.501 µM] | x | x
CC(OC(=O)c1cccc(S(=O)(=O)N2CCCCCC2)c1)C(=O)Nc1ccc(S(N)(=O)=O)cc1 (stereo not given) | -18% | -6% | 50µM* | 6% | -4%
CC1CCc2[nH]nc(C(=O)O)c2C1 (stereo not given) | 32µM* | 1% | 28µM* | 13% | u
COc1ccc(NC(=O)COc2ccccc2C)cc1S(=O)(=O)N1CCCCC1 | -27% | 0% | 50µM* | 17% | -4%
C=CCc1ccccc1OCCSc1nc2ccc([N+](=O)[O-])cc2s1 | -31% | -12% | 20µM* | -10% | -38%
CS(=O)(=O)Nc1ccc(C2=NN(S(C)(=O)=O)C(c3ccc4c(c3)OCO4)C2)cc1 (stereo not given) | -8% | 0% | 7%[59 µM] | 15% | -3%
CCN(CC(=O)NCc1ccccn1)S(=O)(=O)c1ccc(Cl)cc1 | -5% | 9%[11.4 µM] | 13µM* | 6% | 0%
CN(C)c1ccc(NC(=O)Cn2cc3c(n2)CCCC3)cc1 | 50µM* | -13% | 28µM* | u | 40µM*
CCS(=O)(=O)NCCc1sc2nc(-c3ccc(OC)cc3)nn2c1C | -15% | x | 10%[59 µM] | 5% | -4%
CC(=O)N1CCN(c2ccc(NC(=O)c3ccc4c(c3)OCCO4)cc2)CC1 | -10% | x | u | 4% | 6%
Cc1ccc(/C=c2\sc3nc(-c4cccs4)nn3c2=O)o1 | u | u | 18µM* | 0% | -32%
O=[N+]([O-])c1ccc(Nc2nc(N3CCOCC3)nc(N3CCOCC3)n2)cc1 | -12% | x | x | 8% | x
Cc1cc(N2C(=O)c3ccccc3C2=O)n[nH]1 | -3% | x | x | x | x
O=C(Nc1ccc(NC(=O)C2CC2)nc1)c1ccccn1 | 45µM* | 9% | 32µM* | 17% | u
O=c1c2cc(Cl)ccc2[nH]c(=S)n1Cc1ccco1 | -17% | -10% | -50%[12.7 µM] | 46% | -1%
NC(=O)c1cc[n+](CC2=C(C(=O)O)N3C(=O)[C@@H](NC(=O)C(c4ccccc4)S(=O)(=O)[O-])[C@H]3SC2)cc1 (stereo not given in full) | 1.1µM* | -14% | -13% | u | 2%
